Activity calls are given as the source filed them. Calls come from the whole dose curve; as a rule, active = well fitted inhibition curve with a large enough effect; inconclusive = small, poorly fitted or top-dose-only effect; inactive = no such curve, though single readings can be large or run the other way.
Assay: qHTS assay for measurement of the activity of small molecule inhibitors on Zika virus induced Caspase-3 activity in human astrocytoma cells (AID 1224859)
Settings: SNB-19 ZIKV-induced caspase-3/7, luminescence, 6 h; series mostly up to 45.7 µM; activity change, negative = inhibition: at the top concentration
Source text: National Center for Advancing Translational Sciences [NCATS]
Johns Hopkins University School of Medicine
Increase in the Caspase-3 activity indicates an activation of apoptosis cell death pathway caused by Zika virus infection in certain types of neuronal cells including human neural progenitor cells (hNPCs), astrocytes, and astrocytoma cell line (SNB-19). This cell-based caspase-3 activity assay measures the increased caspase-3 activity in the astrocytoma cell line (SNB-19) after a 6-hour Zika virus infection with a luminescence readout. A decrease in the luminescence signal in this assay by small molecule treatment indicates an inhibitory effect of that small molecule on the Zika virus induced caspase-3 activity that may correlate with its effect on reduction of Zika virus caused cell death.
The medium for SNB-19 cells is composed of RPMI 1640 (ATCC, Cat.# 30-2001), 10% fetal bovine serum (FBS) (GE healthcare Life Sciences, Cat.# SH30071.03), and 1% Pen/Strep (Gibco, Cat.# 15140-122). A Caspase-Glo 3/7 assay kit (catalog number G8092; Promega, Madison, WI) was used to detect caspase-3 activity induced by Zika virus infection in human cells. The reagent mixture was reconstituted as described in the protocol from the manufacturer. Polystyrene tissue culture treated and PDL coated white plates were obtained from Greiner Bio-One (Monroe, NC). Cells were seeded in 384- or 1536-well assay plates and cultured at 37 C with 5% CO2 for 16 to 20 hours. The typical cell seeding density in the 1536-well plate assay is 250 cells/well in 3ul medium for SNB-19 cells in tissue culture treated plates. Compounds were added to cells and incubated for one hour before addition of ZIKV solution to cells (2 FFU/cell). After incubation at 37 C with 5% CO2 for 6 hours, the reagent mixture of Caspase-Glo 3/7 assay kit was added to each well, followed by incubation at room temperature for 30 minutes. The luminescence intensity of the assay plates was measured using a ViewLux plate reader (PerkinElmer). Data were normalized by using the cell-containing wells without ZIKV as a negative control (0% induction of caspase 3/7 activity) and wells containing ZIKV infected cells (Caspase-3 activity induced) as a positive control (100% induction of caspase 3 activity). The percentage inhibitions of the increased Caspase-3 activity by small molecule inhibitors were then calculated.

SMILES | activity change, negative = inhibition
CCOc1ccccc1N=Nc1c(C)[nH]n(-c2nc(-c3ccccc3)cs2)c1=O | 0.79% (inactive)
CCCCC[C@H](O)C=C[C@H]1[C@H](O)CC(=O)[C@H]1CCCCCCC(=O)O | -7.25% (inactive)
Cc1c(C(=O)Nc2ccc(N3C[C@@H](C)O[C@@H](C)C3)nc2)cccc1-c1ccc(OC(F)(F)F)cc1 | 64.9% (inactive)
CCn1c(-c2nonc2N)nc2cncc(CNC3CCNCC3)c21 | 73.3% (inactive)
Cc1ccc(C2=Nc3ccc(Cl)cc3OC2)cc1 | 21.2% (inactive)
O=C(Nc1cccc2c(=O)cc(-c3nn[nH]n3)oc12)c1ccc(OCCCCc2ccccc2)cc1 | 5.21% (inactive)
COc1c(C)c2c(c(O)c1CC=C(C)CCC(=O)O)C(=O)OC2 | 20.1% (inactive)
O=S(=O)(NCCNCC=Cc1ccc(Br)cc1)c1cccc2cnccc12 | -5.1% (inactive)
NC(N)=Nc1nc(CSCCC(N)=NS(N)(=O)=O)cs1 | 8.88% (inactive)
N=C1SC(=Cc2ccc(-c3ccc4c(c3)C(=O)NC4=O)o2)C(=O)N1c1ccc(Br)cc1 | -4.2% (inactive)
CCC(=O)N1CCN(c2ccc(-n3c(=O)ccc4cnc5ccc(-c6cnc7ccccc7c6)cc5c43)cc2C(F)(F)F)CC1 | 15.9% (inactive)
CCC[C@@H](NC(=O)[C@@H]1[C@H]2CCC[C@@H]2CN1C(=O)[C@@H](NC(=O)[C@@H](NC(=O)c1cnccn1)C1CCCCC1)C(C)(C)C)C(=O)C(=O)NC1CC1 | -13.3% (inactive)
C=CCc1cccc(C=NNC(=O)CN2CCN(Cc3ccccc3)CC2)c1O | 29% (inactive)
FC(F)(F)c1ccc(C=Cc2nc(COc3ccc(CCCCn4ccnn4)cc3)co2)cc1 | 22.2% (inactive)
CC(C)CNc1ccnc(NCc2csc(-c3ccccc3)n2)n1 | 90.5% (inactive)
C[C@@H](NC(=O)c1ncnc(N)c1Cl)c1ncc(C(=O)Nc2cc(C(F)(F)F)c(Cl)cn2)s1 | -4.82% (inactive)
C=C[C@@H]1CN2CCC1C[C@@H]2C(O)c1ccnc2ccc(OC)cc12 (stereo not given in full) | 13.8% (inactive)
CN1C(=O)C[C@H](C(=O)N[C@@H](Cc2cnc[nH]2)C(=O)N2CCC[C@@H]2C(N)=O)NC1=O | 4.69% (inactive)
C[C@]12CC[C@@H]3c4ccc(O)cc4CC[C@H]3[C@H]1[C@@H](O)[C@@H](O)[C@H]2O | -6.74% (inactive)
CN(C)c1nc(Cc2ccc(NC(=O)c3ccc(C(F)(F)F)cc3)cc2)nc(N(C)C)c1CC(=O)O | 0.0652% (inactive)

SMILES | activity change, negative = inhibition
CN1CCN2c3ncccc3Cc3ccccc3C2C1 (stereo not given) | -4.26% (inactive)
CCCCn1c(=O)n(Cc2ccccc2F)c(=O)c2[nH]c(Cc3ccc(NC(C)=O)cc3)nc21 | 16.3% (inactive)
CN1CC(=O)N2C(Cc3c([nH]c4ccccc34)[C@H]2c2ccc3c(c2)OCO3)C1=O (stereo not given in full) | -30.1% (inactive)
Cc1ccc(NC(=O)c2cccc(N(C)C)c2)cc1NC(=O)c1ccc(O)cc1 | 4.88% (inactive)
CC[C@]1(O)C[C@H]2CN(CCC3=c4ccccc4=N[C]3[C@@](C(=O)OC)(c3cc4c(cc3OC)N(C)[C@H]3[C@@](O)(C(N)=O)[C@H](O)[C@]5(CC)C=CCN6CC[C@]43[C@@H]65)C2)C1 | -23% (inactive)
C[C@@H](O[C@H]1OCCN(Cc2n[nH]c(=O)[nH]2)[C@@H]1c1ccc(F)cc1)c1cc(C(F)(F)F)cc(C(F)(F)F)c1 | 54.7% (inactive)
O=C(O)C1=CC(O)C(O)[C@H](O)C1 (stereo not given in full) | 14.3% (inactive)
CCc1cc(-c2n[nH]c(C)c2-c2ccc3c(c2)OCCO3)c(O)cc1O | 11.5% (inactive)
CCCCCCCCCCCCCCCC(=O)O[C@H]1[C@@H](O)[C@@H](O)[C@@H]([C@H](NC(=O)[C@@H]2C[C@@H](CCC)CN2C)[C@H](C)Cl)O[C@@H]1SC | 19.4% (inactive)
CC(C)(CO)[C@@H](O)C(=O)NCCC(=O)O | 10.3% (inactive)
COc1ccc2c(c1)c(C1=C(c3c[nH]c4ccccc34)C(=O)NC1=O)cn2CCCN(C)C | -10.6% (inactive)
COc1nccc(-c2c(-c3ccc(F)cc3)ncn2C2CCNCC2)n1 | -9.33% (inactive)
Nc1ncnc2c1c(-c1cccc(OCc3ccccc3)c1)cn2C1CC(CN2CCC2)C1 (stereo not given) | 26.6% (inactive)
C=CC(=O)Nc1cccc(Sc2nc(Nc3ccc(N4CCN(C)CC4)cc3)ncc2Cl)c1 | 22.1% (inactive)
CC1=C(CC(=O)O)c2cc(F)ccc2C1=Cc1ccc(S(C)=O)cc1 (stereo not given) | 28.3% (inactive)
Cc1ccc2c(=O)c3cccc(CC(=O)O)c3oc2c1C | 92.7% (inactive)
COc1nc(C)cnc1NS(=O)(=O)c1cccnc1-c1ccc(-c2nnco2)cc1 | -0.293% (inactive)
CN1CC(=O)NC1=NC(=O)Nc1cccc(Cl)c1 | 16.7% (inactive)
CC(=O)N1CCN(c2ccc(OCc3nn(C)c(C)c3-c3cccc4c(CCCOc5cc(C)c(Cl)c(C)c5)c(C(=O)O)n(Cc5cccnc5)c34)cc2)CC1 | 29.5% (inactive)
COc1cc2c(cc1OC)CC(=O)N(CCCN(C)C[C@H]1Cc3cc(OC)c(OC)cc31)CC2 | 23.3% (inactive)
